Rab9 prom act – activators of Rab9 promoter. Huh7 Rab9 promoter-luciferase reporter, luminescence, 24 h. Potency, µM (doses to about 9.22 µM), inactives show at the top dose activation, negative = inhibition, most hits filed as activators. hit rate 2.8% among 320,000. AID 485297; also: % of control where 0% means no effect; nearly all actives have a fitted effect of over 60% in size
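Cell-based reporter: Huh7 stable for Rab9 promoter-driven luciferase, plated in reduced-serum medium with 10% FBS at 1500 cells/well, compound-treated 24 h at 37 °C, luminescence read after 10 min reagent.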
SMN2 splice enh – increases expression of the SMN2 splice variant; AID 1458; hit rate 2.8% among 210,000; Potency, µM (series often up to 46.1 µM), for inactives: top-dose activity change, positive = activation, hits mostly activators; HEK293 SMN2-luciferase splicing reporter, luminescence, 30-36 h; also: % of control where 0% means no effect; nearly all actives have a fitted effect of over 55% in size
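qHTS luciferase splicing reporter: luminescence rises when SMN2 exon 7 is included in transfected HEK293 cells. Compound exposure lasted 30-36 h at 37C, with 4.5 mM final sodium butyrate as control, followed by a ONE-Glo read.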
ELG1 DNA repair – blocks ELG1-dependent DNA repair in HEK293T cells; HEK293T ELG1-luciferase reporter, luminescence, 16 h; DNA damage induced by 5-fluorouridine; Potency, µM (top dose mostly 46.1 µM), without a hit: at the highest dose activity change, negative = inhibition, most hits filed as inhibitors; hit rate 2.3% among 330,000; also: % is scaled to controls: 0 for no effect and ±100 for the full control effect; nearly all actives have a fitted effect of over 55% in size
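Luminescence from the luciferase reporter, measured 30 min after ONE-Glo reagent at room temperature, was the read-out. Beforehand, 2,000 cells per well were exposed for 16 hr at 37 °C to 5-fluorouridine together with compound or vehicle.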
NPC1 promoter act – activators of NPC1 promoter; Huh7 NPC1 promoter luciferase reporter, 24 h; Potency, µM (top dose mostly 9.22 µM), for the others: top-dose activation, hits mostly activators; hit rate 2.4% among 320,000; also: % of control where 0% means no effect; nearly all actives have a fitted effect of over 60% in size
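Quantitative HTS used a cell-based reporter: Huh7 cells stably bearing the NPC1 promoter upstream of luciferase were treated with compounds for 24 h, and promoter activation was read as luminescence.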
FLuc counter – firefly luciferase modulation, counter-screen for miR-21 project; P08659; Potency, µM (titrated, usually from 57.5 µM), without a hit: at the highest dose activity change, negative = inhibition, usual class: inhibitors; hit rate 6.9% among 360,000; AID 588342; purified FLuc, Km substrates, luminescence inhibition;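 also: plate controls were vehicle for no effect and reference inhibitor for full effect; nearly all actives have a fitted effect of over 55% in size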
Target sequence (P08659 whole entry, looked up): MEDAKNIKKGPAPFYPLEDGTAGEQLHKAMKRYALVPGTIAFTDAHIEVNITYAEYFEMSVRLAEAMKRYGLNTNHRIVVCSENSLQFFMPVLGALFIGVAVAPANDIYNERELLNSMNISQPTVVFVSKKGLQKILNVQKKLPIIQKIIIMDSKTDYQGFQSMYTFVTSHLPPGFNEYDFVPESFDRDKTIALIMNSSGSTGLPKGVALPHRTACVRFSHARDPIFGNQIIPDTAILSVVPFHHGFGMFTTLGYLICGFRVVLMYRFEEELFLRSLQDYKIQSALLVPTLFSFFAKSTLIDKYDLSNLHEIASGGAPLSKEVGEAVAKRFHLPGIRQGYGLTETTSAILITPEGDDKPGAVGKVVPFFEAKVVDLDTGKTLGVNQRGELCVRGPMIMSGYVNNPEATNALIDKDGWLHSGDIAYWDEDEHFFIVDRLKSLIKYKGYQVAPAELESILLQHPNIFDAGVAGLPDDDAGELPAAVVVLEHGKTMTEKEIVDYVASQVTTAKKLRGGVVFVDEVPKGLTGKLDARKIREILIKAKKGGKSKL
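Purified P. pyralis luciferase, 10 nM final, with Km-level 10 uM D-luciferin and 10 uM ATP in 50 mM Tris acetate pH 7.5, 10 mM Mg acetate, 0.01% Tween-20, 0.05% BSA; 6-point qHTS titration about 60 µM downward; luminescence read.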
ELG1 genotoxic – genotoxicity induction in ELG1-luciferase HEK293T cells. HEK293T ELG1-luciferase reporter, luminescence, 16 h. Potency, µM (doses to about 46 µM), for inactives: at the top dose activity change, positive = activation, actives largely listed as activators. hit rate 1.3% among 330,000. AID 504466; also: % of control where 0% means no effect; nearly all actives have a fitted effect of over 60% in size
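DMSO vehicle served as control against compound-treated ELG1-luciferase HEK293T cells; exposure lasted 16 hr at 37 °C and 5% CO2, followed by ONE-Glo luminescence detection after 30 min.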
Numbers without * were called inactive; ? = inconclusive; nt = not tested or not shown; [ ] = remark or other dose. An excerpt weighted towards active compounds, which were near 9.2% of everything screened. Calls follow the shape of the dose curve; as a rule, active = well fitted curve in the direction sought with a large enough effect; inconclusive = small, poorly fitted or top-dose-only effect, or another doubt; inactive = no such curve, though single readings can be large; an effect the other way counts as inactive or inconclusive. Potency is read from the fitted curve at half-maximal effect.

SMILES	Rab9 prom act	SMN2 splice enh	ELG1 DNA repair	NPC1 promoter act	FLuc counter	ELG1 genotoxic
CCOc1cc(/C=N/NC(=O)c2ccc(NC(=O)C3CC3)cc2)ccc1O	18%	nt	-13%	0%	?	-5%
COC(=O)Nc1ccc(OCc2ccccc2)cc1	2.8µM*	13µM*	?	?	-1%[2.3 µM]	?
CC(=O)c1ccc(NC(=O)c2ccc(CNc3c(N4CCCC4)c(=O)c3=O)cc2)cc1	2%	nt	-7%	-3%	?	-1%
O=C(NCCc1c[nH]c2ccccc12)c1ccc(F)cc1F	?	nt	?	?	12µM*	?
Cc1ccc(CNC(=O)Nc2cn(CC(C)C)c(=O)c3ccccc23)cc1	nt	nt	nt	nt	-12%	nt
CCc1noc(C)c1C(=O)NCCc1ccccc1	?	nt	?	?	?	16µM*
Cc1cccc(-n2ncc3c(NC4CCCCC4)ncnc32)c1	2µM*	?	?	4.5µM*	1.5µM*	?
COc1ccc(S(=O)(=O)Nc2ccc(-c3ccc(N4CCCC4)nn3)cc2)cc1F	nt	nt	nt	nt	-1%	nt
COc1ccc(/C(C)=N/N2C(=O)c3ccccc3NC2c2ccc(O)c(OC)c2)cc1 (centres undefined)	?	nt	?	16%	13µM*	?
O=C(/C=C\c1cn(-c2ccccc2)nc1-c1ccccc1)Nc1nccs1	-1%	2%	-5%	11%	?	9%
CC(C)c1ccc2nc(N)sc2c1	2µM*	13µM*	?	1.6µM*	6.7µM*	-8%
O=C(N/N=C/c1ccccc1)c1ccco1	3.2µM*	nt	?	?	13µM*	?
COc1cc(/C=C(\C#N)c2nc3ccccc3[nH]2)cc(OC)c1O	19%	8%	-30%	1%	12µM*	4%
CC(=O)Nc1ccn(-c2ccccc2)n1	17%	16%	?	13%	?	5%
CCOc1ccc(NC(=O)c2cnn3c2NC(c2cccc(OC)c2)=CC3c2ccccc2)cc1 (centres undefined)	nt	nt	nt	nt	-3%	nt
Cc1ccccc1Nc1nc(-c2sc(NC(=O)c3ccccc3)nc2C)cs1	-4%	2%	?	1%	8.5µM*	0%
COC(=O)Cn1cnc2c(oc3ccccc32)c1=O	0%	nt	?	-2%	?	17%
Cc1ccc(S(=O)(=O)N2CCC(C(=O)Nc3nnc(-c4ccco4)s3)CC2)cc1	0%	28%	-14%	-1%	1%	-3%
Clc1ccc(-c2csc(-c3cccnc3)n2)s1	24%	nt	?	22%	13µM*	11%
CC(=O)c1ccc(NC(=O)CCCN2C(=O)/C(=C/C(C)=C/c3ccccc3)SC2=S)cc1	5%	-20%	-15%	-3%	-4%	0%
CC(OC(=O)CN1C(=O)NC2(CCCC2)C1=O)c1ccc(F)cc1 (centres undefined)	1%	nt	-13%	2%	12%	-1%
CCCc1cc2c(=O)c(-c3ccc4c(c3)OCCO4)coc2cc1OS(C)(=O)=O	3.2µM*	?	?	?	5.4µM*	0%
CC(C)CNC(=O)C(=O)N/N=C/c1cccs1	?	3%	?	?	?	?
O=C(O)c1cccc(Nc2ncnc3c2cnn3-c2ccccc2)c1	3.2µM*	13µM*	?	1.3µM*	2.1µM*	?
COc1ccc(C)cc1S(=O)(=O)Nc1cccc(-c2ccc(N3CCCCCC3)nn2)c1	3%	nt	?	0%	9.5µM*	2%
SMILES	Rab9 prom act	SMN2 splice enh	ELG1 DNA repair	NPC1 promoter act	FLuc counter	ELG1 genotoxic
NC(N)=Nc1nc(CCN2C(=O)c3ccccc3C2=O)cs1	0%	32µM*	0%	-3%	-10%	4%
O=c1[nH]c(CCl)nc2cc(-c3ccc(F)cc3)sc12	-43%	nt	?	0%	0.3µM*	?
COc1cccc(CNC(=O)c2ccc(CSc3nc4ccncc4n3Cc3cccc(C)c3)cc2)c1	nt	-4%	nt	nt	2%	nt
CCc1nn2c(=O)cc(COC(=O)c3ccccc3NC(=O)c3cccs3)nc2s1	nt	nt	nt	nt	-7%	nt
CCCc1cc(=O)n2[nH]c(NC(=O)c3ccco3)nc2n1	3%	nt	-15%	1%	6%	-1%
C[C@H](CCC(=O)O)[C@H]1CC[C@H]2[C@H]3C(C[C@H](O)[C@]12C)[C@@]1(C)CC[C@@H](O)C[C@H]1C[C@H]3O (some centres undefined)	nt	-10%	nt	nt	nt	nt
COC(=O)c1cc(NC(=O)c2ccc3c(c2)N(Cc2cccc(Cl)c2)C(=O)c2ccccc2S3=O)cc(C(=O)OC)c1 (centres undefined)	nt	nt	nt	nt	0%	nt
CCN(CC)S(=O)(=O)c1cc(NC(=O)CNc2cccc(S(=O)(=O)N3CCOCC3)c2)ccc1C	-34%	nt	?	-28%	6%	5.2µM*
CCOc1ccc2nc(NS(=O)(=O)Cc3ccccc3)sc2c1	12%	5%	?	-20%	27µM*	21µM*
Cc1ccc(N(C(=O)Cn2nnc3ccccc32)C(C(=O)NCc2ccco2)c2ccc(C)o2)cc1 (centres undefined)	8%	-8%	-8%	0%	-1%	-4%
O=C(O)c1ccccc1Nc1ccccc1	14%[46.1 µM]	-8%	9%	8%[46.1 µM]	-12%	1%
O=C(CN1C(=O)COc2ccc(S(=O)(=O)N3CCCC3)cc21)N1CCN(c2ccccc2)CC1	nt	nt	nt	nt	-6%	nt
CC(=C/c1ccccc1)/C=N/NC(=O)c1cccs1	1µM*	nt	?	1.4µM*	0.95µM*	1.8µM*
COc1ccc(-c2cc(C(=O)N3CCN(c4ccccc4F)CC3)c3ccccc3n2)c(OC)c1	-1%	nt	5.8µM*	-7%	-3%	-14%
O=C(CCNC(=O)c1ccc(Cl)cc1)Nc1ccncc1	-3%	nt	-5%	-3%	4%	5%
COc1cc(-c2noc(-c3cccc(Cl)c3)n2)cc(OC)c1OC	6%	-12%	13%	2%	-5%	-6%
O=C(Nc1cccc(Br)c1)c1ccc(Cl)c(S(=O)(=O)N2CCOCC2)c1	-31%	-57%	16µM*	-20%	-17%	-24%
COc1cc(-c2ccccc2)nc2ccccc12	7%	-43%	-24%	-2%	-13%	-3%
CC(C)c1nn2c(=O)cc(COC(=O)c3ccccc3Cl)nc2s1	nt	nt	nt	nt	17µM*	nt
CC(=O)N1CCc2cc(S(=O)(=O)NC(C(=O)Nc3ccc(C)cc3C)C(C)C)ccc21 (centres undefined)	nt	-2%	nt	nt	-6%	nt
O=C(OCC(=O)N1CCOCC1)c1ccccc1Cc1ccccc1	3.2µM*	11µM*	?	1.6µM*	9.5µM*	13µM*
COc1cccc(CN2CCNC(=O)C2CC(=O)N(C)C2CCCCC2)c1 (centres undefined)	-1%	nt	15%	-1%	-1%	2%
